Test results taken from article PMC11062922 (Nature Chemical Biology, 2023).

What was measured:
Parameters in all cases: species or system human, MV4-11 + K-562 + COLO205 + SK-N-BE2 + OVCAR-8
[1] = system: SMG1; details: read-out: apparent Kd; compound concentrations: 100 nM and 1000 nM (sheet 'Samples'), CATDS: 0.40091827457547202; n = 1
[2] = system: IARS; details: read-out: apparent Kd; compound concentrations: 100 nM and 1000 nM (sheet 'Samples'), CATDS: 0.121118103418118; n = 1
[3] = system: RAB6A;RAB6B; details: read-out: apparent Kd; compound concentrations: 100 nM and 1000 nM (sheet 'Samples'), CATDS: 6.2517900726017095E-2; n = 1
[4] = system: IGF1R; details: read-out: apparent Kd; compound concentrations: 100 nM and 1000 nM (sheet 'Samples'), CATDS: 4.98725467652835E-2; n = 1
[5] = system: INSR; details: read-out: apparent Kd; compound concentrations: 100 nM and 1000 nM (sheet 'Samples'), CATDS: 5.9878421296946899E-2; n = 1
[6] = system: MAP4K4; details: read-out: apparent Kd; compound concentrations: 100 nM and 1000 nM (sheet 'Samples'), CATDS: 5.45482325953821E-2; n = 1
[7] = system: HSP90AA1; details: read-out: apparent Kd; compound concentrations: 100 nM and 1000 nM (sheet 'Samples'), CATDS: 6.9109754816413196E-2; n = 1
[8] = system: HSPE1; details: read-out: apparent Kd; compound concentrations: 100 nM and 1000 nM (sheet 'Samples'), CATDS: 0.293798637885134; n = 1
[9] = system: PGK1; details: read-out: apparent Kd; compound concentrations: 100 nM and 1000 nM (sheet 'Samples'), CATDS: 0.39771264362053399; n = 1
[10] = system: PRKG1; details: read-out: apparent Kd; compound concentrations:100 nM and 1000 nM (sheet 'Samples'); n = 1
[11] = system: PRKX; details: read-out: apparent Kd; compound concentrations:100 nM and 1000 nM (sheet 'Samples'); n = 1
[12] = system: ROCK2; details: read-out: apparent Kd; compound concentrations:100 nM and 1000 nM (sheet 'Samples'); n = 1
[13] = system: HMOX2; details: read-out: apparent Kd; compound concentrations:100 nM and 1000 nM (sheet 'Samples'); n = 1
[14] = system: PKN2; details: read-out: apparent Kd; compound concentrations:100 nM and 1000 nM (sheet 'Samples'); n = 1

`COc1ccc(-c2ccncc2)cc1C(N)=O` [GSK605714A] gave a potency estimated from few doses [1] of 1830 nM.
With `CS(=O)(=O)c1ccc(-c2nc3n(c2-c2ccncc2)CCC3)cc1` [SKF-105942] the potency estimated from few doses [2] was 1900 nM.
`Fc1cccc(COc2ccc(Nc3ncncc3C#Cc3ccccc3)cc2Cl)c1` [GW651576X] was tested, and the potency estimated from few doses [3] was 1160 nM.
In the case of `COc1cc(N2CCN(C(C)C)CC2)ccc1Nc1nc(Nc2cccc(F)c2C(=O)O)c2cc[nH]c2n1` [GSK1819799A], the potency estimated from few doses [4] is reported as 1270 nM and the potency estimated from few doses [5] is reported as 816 nM.
`COc1ccc(-c2nn3ncccc3c2-c2ccnc(Nc3ccc4c(c3)OCCO4)n2)cc1` [GW827106X] gave a potency estimated from few doses [6] of 1220 nM.
`Cc1[nH]nc2c1N=C(c1ccccc1Cl)c1cc([N+](=O)[O-])ccc1N2` [RO0274406-000] gave a potency estimated from few doses [7] of 1380 nM, a potency estimated from few doses [8] of 60.7 nM and a potency estimated from few doses [9] of 37.7 nM.
`COc1ccc(C2=NC(c3ccc(Cl)cc3F)C(C(=O)Nc3ccc4[nH]ncc4c3)=C(C)N2)cn1.O=C(O)C(F)(F)F` (centres unmarked) [GSK534913A] showed a potency estimated from few doses [10] of 825 nM, a potency estimated from few doses [11] of 758 nM and a potency estimated from few doses [12] of 131 nM.
`Nc1c(C(=O)c2ccccc2)cnn1-c1ccc(F)cc1` [RO1151246-000] was tested, and the potency estimated from few doses [13] was 2210 nM and the potency estimated from few doses [14] was 1910 nM.
